What all share (assay): DAPPL (digital affinity profiling via proximity ligation, sequencing); 10 mM Tris-HCl pH 7.5, 50 mM NaCl, 1 mM DTT, 4% glycerol, room temperature, 30 min; GST-TFs on glutathione beads, 16-mer random dsDNA library, 0.1% formaldehyde crosslink after washing; high values mean tight binding
Holding throughout (conditions): protein: recombinant; tags: N-terminal GST; dsDNA, one strand shown

Assay [1] deals with T1, GABPA (Homo sapiens, UniProt Q06546 1-454).
T1 sequence: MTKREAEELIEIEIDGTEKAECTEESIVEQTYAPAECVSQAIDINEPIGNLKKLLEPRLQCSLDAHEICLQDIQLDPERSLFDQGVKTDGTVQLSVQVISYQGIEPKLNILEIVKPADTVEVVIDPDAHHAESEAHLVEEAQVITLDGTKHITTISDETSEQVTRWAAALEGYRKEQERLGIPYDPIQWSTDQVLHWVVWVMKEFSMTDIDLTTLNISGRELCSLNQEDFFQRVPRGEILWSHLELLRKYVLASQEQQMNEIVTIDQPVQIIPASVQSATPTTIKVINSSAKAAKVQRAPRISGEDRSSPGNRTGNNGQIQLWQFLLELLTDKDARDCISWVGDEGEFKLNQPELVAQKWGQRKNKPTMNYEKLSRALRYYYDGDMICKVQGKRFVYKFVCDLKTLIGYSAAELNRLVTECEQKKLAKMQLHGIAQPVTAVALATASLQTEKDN
An outline of the steps:
(§1)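 Binding signal is defined as a hexamer's read frequency for one factor over its frequency for the tag-only sample. To obtain reads, GST-fused human transcription factors were expressed in yeast, captured on glutathione beads, barcoded with DNA and pooled with that sample. Pools met 200 nmole of a 16-mer random double-stranded DNA library in Tris/NaCl/DTT/glycerol buffer for 30 min at room temperature before washing, 0.1% formaldehyde crosslinking, proximity ligation (BsaI/T4 ligase, 1 h, 37 °C), PCR and Illumina NextSeq500 sequencing.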

Assay [2] concerns the target SPI1 (Homo sapiens, UniProt P17947 1-270). The method, boiled down: as §1
Assay [3] addresses T2, SPIC (Homo sapiens, UniProt Q8N5J4 1-248).
T2 sequence: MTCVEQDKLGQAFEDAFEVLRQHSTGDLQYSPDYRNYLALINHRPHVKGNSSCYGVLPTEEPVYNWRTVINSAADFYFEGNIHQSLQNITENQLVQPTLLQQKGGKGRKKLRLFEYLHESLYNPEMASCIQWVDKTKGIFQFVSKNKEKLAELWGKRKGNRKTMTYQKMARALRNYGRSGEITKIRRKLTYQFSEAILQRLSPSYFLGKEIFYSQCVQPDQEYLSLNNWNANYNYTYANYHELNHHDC
An outline of the steps: as §1

Assay [4] concerns the target T3, ELF3 (Homo sapiens, UniProt P78545 1-371).
T3 sequence: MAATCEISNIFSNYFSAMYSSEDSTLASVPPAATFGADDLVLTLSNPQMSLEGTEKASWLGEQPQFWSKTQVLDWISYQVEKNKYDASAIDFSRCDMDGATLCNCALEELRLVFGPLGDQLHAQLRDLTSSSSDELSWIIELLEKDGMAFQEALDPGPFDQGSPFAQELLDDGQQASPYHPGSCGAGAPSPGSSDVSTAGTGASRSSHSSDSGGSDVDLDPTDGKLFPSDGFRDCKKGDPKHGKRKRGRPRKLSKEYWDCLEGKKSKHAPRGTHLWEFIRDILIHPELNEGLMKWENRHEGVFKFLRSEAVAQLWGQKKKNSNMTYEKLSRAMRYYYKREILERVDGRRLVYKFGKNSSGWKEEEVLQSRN
The method, boiled down:
as §1

The target of assay [5] is ETV1 (Homo sapiens, UniProt P50549 1-477). The method, boiled down:
as §1

Assay [6] concerns the target T4, ELF5 (Homo sapiens, UniProt Q9UKW6-2 1-255).
T4 sequence: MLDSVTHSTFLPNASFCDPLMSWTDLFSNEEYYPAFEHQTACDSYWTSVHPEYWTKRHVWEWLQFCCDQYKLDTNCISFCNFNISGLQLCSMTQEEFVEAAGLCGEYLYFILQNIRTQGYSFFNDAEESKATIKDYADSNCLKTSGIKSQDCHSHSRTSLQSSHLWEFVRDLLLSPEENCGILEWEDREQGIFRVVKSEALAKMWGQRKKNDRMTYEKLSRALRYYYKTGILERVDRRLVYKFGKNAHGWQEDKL
An outline of the steps:
as §1

Assay [7] concerns the target T5, ETV3 (Homo sapiens, UniProt P41162-2 1-143).
T5 sequence: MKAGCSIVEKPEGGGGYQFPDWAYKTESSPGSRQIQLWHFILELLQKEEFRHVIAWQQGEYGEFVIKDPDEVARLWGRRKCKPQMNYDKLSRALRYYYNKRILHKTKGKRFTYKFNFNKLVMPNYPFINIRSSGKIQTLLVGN
An outline of the steps:
as §1

Assay [8] has as its target ELF1 (Homo sapiens, UniProt P32519 1-619). The method, boiled down: as §1
Assay [9] addresses T6, ELK3 (Homo sapiens, UniProt P41970 1-407).
T6 sequence: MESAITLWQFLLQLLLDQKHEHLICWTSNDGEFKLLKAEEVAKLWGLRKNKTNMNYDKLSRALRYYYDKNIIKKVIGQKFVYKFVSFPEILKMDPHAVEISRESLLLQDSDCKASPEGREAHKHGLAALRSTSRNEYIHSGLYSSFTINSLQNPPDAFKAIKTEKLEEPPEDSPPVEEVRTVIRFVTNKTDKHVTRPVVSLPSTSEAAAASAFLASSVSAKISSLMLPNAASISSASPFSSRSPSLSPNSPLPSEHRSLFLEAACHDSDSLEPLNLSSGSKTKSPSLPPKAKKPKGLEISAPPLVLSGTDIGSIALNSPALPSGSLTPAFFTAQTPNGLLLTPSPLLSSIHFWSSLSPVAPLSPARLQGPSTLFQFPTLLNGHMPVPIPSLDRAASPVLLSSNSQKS
An outline of the steps:
as §1

Assay [10] has as its target T7, ELK4 (Homo sapiens, UniProt P28324-2 1-405).
T7 sequence: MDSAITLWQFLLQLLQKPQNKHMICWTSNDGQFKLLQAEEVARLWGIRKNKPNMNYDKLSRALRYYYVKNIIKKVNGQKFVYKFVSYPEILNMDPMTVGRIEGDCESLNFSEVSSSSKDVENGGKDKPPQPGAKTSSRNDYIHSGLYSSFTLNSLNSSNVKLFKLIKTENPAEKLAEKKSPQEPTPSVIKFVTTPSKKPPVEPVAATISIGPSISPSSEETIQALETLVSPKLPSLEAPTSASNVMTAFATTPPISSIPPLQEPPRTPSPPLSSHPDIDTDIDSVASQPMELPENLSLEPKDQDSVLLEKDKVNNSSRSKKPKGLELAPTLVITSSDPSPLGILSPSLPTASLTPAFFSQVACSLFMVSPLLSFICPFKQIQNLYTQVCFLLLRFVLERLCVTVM
An outline of the steps:
as §1

In assay [11] the target is T8, ETS2 (Homo sapiens, UniProt P15036 1-469).
T8 sequence: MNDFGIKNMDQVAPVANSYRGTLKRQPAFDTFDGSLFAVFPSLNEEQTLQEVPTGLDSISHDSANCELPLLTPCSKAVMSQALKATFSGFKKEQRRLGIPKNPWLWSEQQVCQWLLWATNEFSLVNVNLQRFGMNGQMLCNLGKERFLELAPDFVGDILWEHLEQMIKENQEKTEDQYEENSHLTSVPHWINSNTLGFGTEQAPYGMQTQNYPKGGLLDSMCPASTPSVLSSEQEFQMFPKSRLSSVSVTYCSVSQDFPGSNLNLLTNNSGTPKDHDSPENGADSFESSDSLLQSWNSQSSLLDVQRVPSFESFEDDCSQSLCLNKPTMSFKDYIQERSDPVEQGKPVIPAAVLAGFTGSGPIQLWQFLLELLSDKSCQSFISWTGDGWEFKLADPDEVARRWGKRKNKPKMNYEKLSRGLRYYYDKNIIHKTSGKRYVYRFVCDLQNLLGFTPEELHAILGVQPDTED
The method, boiled down:
as §1

The target in assay [12] is T9, ELK1 (Homo sapiens, UniProt P19419 1-428).
T9 sequence: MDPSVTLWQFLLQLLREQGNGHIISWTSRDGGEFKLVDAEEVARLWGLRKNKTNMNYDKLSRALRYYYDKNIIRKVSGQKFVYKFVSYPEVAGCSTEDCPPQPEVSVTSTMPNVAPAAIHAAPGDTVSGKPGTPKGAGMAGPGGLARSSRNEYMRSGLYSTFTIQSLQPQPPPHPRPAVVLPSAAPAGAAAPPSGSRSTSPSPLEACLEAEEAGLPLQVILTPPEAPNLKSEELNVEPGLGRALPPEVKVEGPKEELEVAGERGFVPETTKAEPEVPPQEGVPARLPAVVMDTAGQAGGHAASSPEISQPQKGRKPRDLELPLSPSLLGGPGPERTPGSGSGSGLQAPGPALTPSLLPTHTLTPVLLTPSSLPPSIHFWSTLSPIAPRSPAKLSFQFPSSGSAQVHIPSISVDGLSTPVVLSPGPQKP
An outline of the steps:
as §1

The target in assay [13] is CRX (Homo sapiens, UniProt O43186 1-299). An outline of the steps:
as §1

The target in assay [14] is T10, SPDEF (Homo sapiens, UniProt O95238 1-335).
T10 sequence: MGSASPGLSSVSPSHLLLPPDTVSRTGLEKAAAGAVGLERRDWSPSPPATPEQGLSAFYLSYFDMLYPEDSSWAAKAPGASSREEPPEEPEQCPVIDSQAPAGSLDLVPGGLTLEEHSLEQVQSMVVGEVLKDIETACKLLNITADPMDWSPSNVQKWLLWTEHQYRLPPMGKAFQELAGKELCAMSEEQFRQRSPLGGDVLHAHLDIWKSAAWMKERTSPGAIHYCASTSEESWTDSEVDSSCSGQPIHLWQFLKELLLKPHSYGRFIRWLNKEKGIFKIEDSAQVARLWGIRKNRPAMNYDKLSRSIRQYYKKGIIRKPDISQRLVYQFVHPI
The method, boiled down:
as §1

In assay [15] the target is T11, ETV3L (Homo sapiens, UniProt Q6ZN32 1-361).
T11 sequence: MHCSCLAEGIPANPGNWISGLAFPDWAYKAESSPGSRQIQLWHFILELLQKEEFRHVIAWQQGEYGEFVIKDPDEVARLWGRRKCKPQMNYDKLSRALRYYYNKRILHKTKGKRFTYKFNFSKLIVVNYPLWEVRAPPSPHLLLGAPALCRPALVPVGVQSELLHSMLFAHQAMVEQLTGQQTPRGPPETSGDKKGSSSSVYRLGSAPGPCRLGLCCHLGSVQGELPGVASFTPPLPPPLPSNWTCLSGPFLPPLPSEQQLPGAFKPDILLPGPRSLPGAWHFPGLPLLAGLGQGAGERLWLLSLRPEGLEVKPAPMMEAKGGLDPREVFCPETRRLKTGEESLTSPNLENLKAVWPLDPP
The method, boiled down:
as §1

ETV1, sequence (P50549 whole entry): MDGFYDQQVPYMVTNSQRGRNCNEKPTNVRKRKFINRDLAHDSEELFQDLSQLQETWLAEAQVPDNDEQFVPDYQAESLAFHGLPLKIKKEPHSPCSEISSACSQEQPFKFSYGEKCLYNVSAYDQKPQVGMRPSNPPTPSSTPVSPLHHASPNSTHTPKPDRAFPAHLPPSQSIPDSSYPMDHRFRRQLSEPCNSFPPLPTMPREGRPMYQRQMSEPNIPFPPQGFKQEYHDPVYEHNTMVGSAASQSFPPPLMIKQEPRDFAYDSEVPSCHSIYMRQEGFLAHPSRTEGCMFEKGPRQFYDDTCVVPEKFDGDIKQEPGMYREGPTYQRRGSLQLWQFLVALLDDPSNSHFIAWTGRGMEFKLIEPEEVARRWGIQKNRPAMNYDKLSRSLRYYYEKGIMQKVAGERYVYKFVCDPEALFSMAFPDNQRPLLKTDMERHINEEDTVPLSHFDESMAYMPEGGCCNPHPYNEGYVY
ELF1, sequence (P32519 whole entry): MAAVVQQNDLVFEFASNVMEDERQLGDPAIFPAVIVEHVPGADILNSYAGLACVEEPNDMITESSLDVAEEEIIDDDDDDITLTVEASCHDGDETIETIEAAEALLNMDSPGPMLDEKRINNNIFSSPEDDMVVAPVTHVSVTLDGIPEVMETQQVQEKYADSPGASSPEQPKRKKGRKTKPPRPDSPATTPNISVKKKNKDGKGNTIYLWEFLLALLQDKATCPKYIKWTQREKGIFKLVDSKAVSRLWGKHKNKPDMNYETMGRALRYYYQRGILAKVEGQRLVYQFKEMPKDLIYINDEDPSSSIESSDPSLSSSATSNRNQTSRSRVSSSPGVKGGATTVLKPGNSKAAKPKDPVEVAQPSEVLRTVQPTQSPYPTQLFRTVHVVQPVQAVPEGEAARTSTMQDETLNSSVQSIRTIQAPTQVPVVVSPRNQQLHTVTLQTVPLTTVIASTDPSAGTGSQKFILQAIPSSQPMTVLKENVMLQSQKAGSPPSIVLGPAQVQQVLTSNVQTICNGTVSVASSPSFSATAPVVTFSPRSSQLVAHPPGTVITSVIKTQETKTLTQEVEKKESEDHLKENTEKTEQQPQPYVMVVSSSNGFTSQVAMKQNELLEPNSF
CRX, sequence (O43186 whole entry): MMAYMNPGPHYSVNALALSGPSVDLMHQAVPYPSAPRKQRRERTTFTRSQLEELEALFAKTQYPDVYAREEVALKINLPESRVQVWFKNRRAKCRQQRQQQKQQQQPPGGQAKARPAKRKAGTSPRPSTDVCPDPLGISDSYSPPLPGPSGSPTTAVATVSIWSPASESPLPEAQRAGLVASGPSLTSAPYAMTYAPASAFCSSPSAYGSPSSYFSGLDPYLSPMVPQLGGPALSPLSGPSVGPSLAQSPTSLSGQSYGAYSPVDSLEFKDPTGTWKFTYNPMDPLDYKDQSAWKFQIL

Take ATGAGG: the binding signal in [1] is 1.03 fold enrichment (6-mer frequency, TF over GST control); in [2], 1.4 fold enrichment (6-mer frequency, TF over GST control); in assay [3], 1.06 fold enrichment (6-mer frequency, TF over GST control); in assay [4] it was 1.17 fold enrichment (6-mer frequency, TF over GST control); in assay [5], 1.01 fold enrichment (6-mer frequency, TF over GST control); in assay [6] it was 1.11 fold enrichment (6-mer frequency, TF over GST control). Besides, the binding signal in assay [7] was 1.01 fold enrichment (6-mer frequency, TF over GST control).
Take CACTGA: the binding signal in [1] was 1.09 fold enrichment (6-mer frequency, TF over GST control); in assay [8], 1.02 fold enrichment (6-mer frequency, TF over GST control); in assay [9], 1.07 fold enrichment (6-mer frequency, TF over GST control); in [3], 1.06 fold enrichment (6-mer frequency, TF over GST control); in assay [10], 1.01 fold enrichment (6-mer frequency, TF over GST control); in assay [5], 1.09 fold enrichment (6-mer frequency, TF over GST control). In addition, in [11], the binding signal was 1.04 fold enrichment (6-mer frequency, TF over GST control).
On to GATCAC, for which the binding signal in assay [12] is 1.01 fold enrichment (6-mer frequency, TF over GST control); in assay [8], 1.02 fold enrichment (6-mer frequency, TF over GST control); in assay [9], 1.16 fold enrichment (6-mer frequency, TF over GST control); in [3], 1.01 fold enrichment (6-mer frequency, TF over GST control); in [4], 1.04 fold enrichment (6-mer frequency, TF over GST control); in assay [13], 1.09 fold enrichment (6-mer frequency, TF over GST control). Besides, in [14], the binding signal is 1 fold enrichment (6-mer frequency, TF over GST control).
With GCCATC, the binding signal in [3] was 1.17 fold enrichment (6-mer frequency, TF over GST control); in [15] it was 1.03 fold enrichment (6-mer frequency, TF over GST control).

Values taken from paper PMC7862700, “An all-to-all approach to the identification of sequence-specific readers for epigenetic DNA modifications on cytosine”.
